Shiga inhibitor: Shiga toxin inhibition; Vero cells, Shiga toxin protein synthesis inhibition reporter; inhibition, % at 38.7 µM; actives 9.2% (n = 290,000); AID 2315; in the data active = inhibition mostly above about 28%, no sharp cut-off; inactive = mostly below about 43%; also: 0% is about no effect
AMA1-RON2 inh: AMA1-RON2 (P. falciparum) interaction inhibition. AlphaScreen AMA1-biotinylated RON2 peptide binding. Potency, µM (highest dose often 58.2 µM), for the others: at the highest dose activity change, negative = inhibition, actives largely listed as inhibitors. actives 0.2% (n = 360,000). AID 720542; active = well fitted inhibition curve with a large enough effect; inconclusive = small, poorly fitted or top-dose-only effect; inactive = no such curve, though single readings can be large or run the other way;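 also: potency is read from the fitted curve at half-maximal effect; 0% = vehicle wells and -100% = peptide control; nearly all actives have a fitted effect of over 45% in size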
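AMA1 (3D7) with his tag at 25 nM final met compounds first, then biotinylated RON2 peptide at 25 nM; detection used donor plus acceptor beads, 10 µg/mL apiece, read by AlphaScreen after 30 min at room temperature.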
Cycloheximide cs: affects cycloheximide protein synthesis inhibition readout, counter-screen; cell reporter, cycloheximide protein synthesis inhibition counterscreen; max response, %; actives 12% (n = 300,000); AID 2314; in the data active = max response mostly above about 13%, no sharp cut-off; inactive = mostly below about 14%; also: read at 38.3 µM for the half of the compounds with a filed dose; 0% is about no effect
Marburg entry inh: Marburg virus entry inhibition | Marburg virus pseudotyped entry inhibition, cell reporter | Potency, µM (top dose mostly 37.8 µM), without a hit: at the top dose activity change, negative = inhibition, actives largely listed as inhibitors | actives 1.8% (n = 300,000); calls by dose curve; tested in HEK293 cells; also: potency is read from the fitted curve at half-maximal effect; % is scaled to controls: 0 for no effect and ±100 for the full control effect
Lassa entry inh: Lassa virus entry inhibition; Lassa virus pseudotype entry inhibition, cell reporter; actives 1.2% (n = 300,000); Potency, µM (doses to about 37.9 µM), inactives show top-dose activity change, negative = inhibition, most hits filed as inhibitors; calls by dose curve; tested in HEK293 cells; also: potency is read from the fitted curve at half-maximal effect; % is scaled to controls: 0 for no effect and ±100 for the full control effect; nearly all actives have a fitted effect of over 50% in size
* = called active by the depositor; ? = inconclusive; / = no result given; + = active, no number; [ ] = dose if it differs, or a comment. Only a selection was taken, and hits are over-represented in it overall.

SMILES	Shiga inhibitor	AMA1-RON2 inh	Cycloheximide cs	Marburg entry inh	Lassa entry inh
O=C1C=C(c2ccc(F)c(Cl)c2)C[C@@H](c2ccc(F)cc2)C1	/	8%	/	/	/
CC(C)CCC(CCNCc1ccccn1)c1ccc(Cl)cc1 (stereo not drawn)	-6	52%	-2	?	?
O=C1c2[nH]nc(-c3ccccc3O)c2C(c2ccccc2F)N1Cc1ccco1 (stereo not drawn)	-11	16%	-2	-1%	5.2µM*
COc1cccc2cc(C(=O)c3ccccc3)oc12	166*	-5%	68*	-1%[46.1 µM]	?
Cc1ccc(NCc2nnc(SCC(=O)Nc3ccccc3)n2CC2CCCO2)c(C)c1 (stereo not drawn)	48	3%	33*	0%	1%
O=C(COC(=O)CN1C(=O)NC2(CCCC2)C1=O)Nc1c(Cl)cccc1C(F)(F)F	/	8%	/	23%	11%
CC(C)(C)C(=O)/C=C(\N)c1ccccn1	14	9%	12*	?	4%
NC(=O)c1cc([N+](=O)[O-])ccc1NCc1ccc(N)cc1	/	-3%	/	/	/
CCCCn1c(N)c(N(CC)C(=O)c2cccs2)c(=O)[nH]c1=O	/	-24%	/	12%	5%
COc1cc(N2Cc3ccccc3C2)ccc1C=O	11	-9%	8	7.9µM*	?
CCOC(=O)c1c[nH]c2c(Cl)c(Cl)ccc2c1=O	-20	1%	-1	8%	?
CCCCCC/C=C/c1ccc(OC)c(C2C3C=CCC(C)C3C(=O)N2Cc2ccccc2)c1 (stereo not drawn)	1	/	-6	/	/
Cc1cc(NC(=O)COc2ccc(C(C)(C)C)cc2)no1	50*	?	32*	17%[46.1 µM]	19%
CCn1nnc(NC(=O)c2cccnc2Cl)n1	-8	-10%	-2	14%[46.1 µM]	15%
CCCOc1ccc(Oc2nc(NCC(C)C)nc(N(C)C)n2)nn1	/	/	/	-1%[46.1 µM]	7%[46.1 µM]
COc1cccc(C(c2cccc(OC)c2)c2ccccc2C(=O)O)c1	/	-5%	/	9%	3%
CC(=NNC(=S)N1CCCC1)c1ccccn1	/	88%	/	/	/
COc1ccc(NC(=O)Nc2ccc3nccnc3c2)cc1	80	-9%	22*	?	-15%
c1ccc(N2OCC3Cn4c(nc5ccccc54)C32)cc1 (stereo not drawn)	42*	25%	27*	/	/
Cc1cccc2c1N[C@H](C)C[C@@H]2C	/	/	/	7%	/
C=CCNC(=S)Nc1ccc(C(N)=O)cc1	-7	-12%	-2	18%[46.1 µM]	2%
O=C(Nc1ccc(F)cc1F)Nc1csc2ccccc12	117*	-14%	42*	?	?
COc1ccc(C(=O)/C=C2/Sc3cc4c(cc3N2C)OCO4)cc1	-11	-8%	1	8%	5%
O=C(NCc1ccc(Cl)cc1)c1noc2c1CCCCC2	47*	-13%	32*	?	-19%[14.3 µM]
Cc1ccc(N2C(=O)Cc3ccccc3C2=O)cc1	-1	-1%	0	1%[46.1 µM]	-2%
SMILES	Shiga inhibitor	AMA1-RON2 inh	Cycloheximide cs	Marburg entry inh	Lassa entry inh
Cc1ccc2nc(-c3cccnc3SCC(=O)N3c4ccccc4CC3C)[nH]c2c1 (stereo not drawn)	136*	18%	31*	?	-7%
Cc1cccc(OCC(=O)Nc2ccc(OCc3cc(=O)n4cc(C)ccc4n3)cc2)c1	/	/	/	/	0%[46.1 µM]
Cc1nn(-c2ccccc2)c(N)c1N=Nc1cccc(S(=O)(=O)N2CCOCC2)c1	-3	6%	2	?	?
O=C(Cc1ccccc1[N+](=O)[O-])OCC(=O)c1ccccc1Br	/	-1%	/	/	/
N#Cc1ccc(C(=O)Nc2ccn(-c3ccccc3)n2)cc1	-1	1%	-2	?	1%
NC(=O)COc1ccc2cc(-c3ccc(F)cc3)c(=O)oc2c1	35*	19%	21*	-6%[46.1 µM]	19%[46.1 µM]
COC(=O)c1ccc(NC(=S)Nc2ccc3ccccc3c2)cc1	17	-10%	-1	-22%	-8%
Cc1[nH]n(-c2nc(-c3ccc(Cl)cc3)cs2)c(=O)c1N=Nc1ccc(O)cc1	23	38%	8	?	11µM*
CCn1cc(CN2CCC(C(=O)Nc3ccc(Oc4cccnc4)cc3)CC2)cn1	-19	-2%	-2	?	22%
CCCNC(=O)OC[C@H]1O[C@H](CCON=CC[C@@H]2C=C[C@H](OC(C)=O)[C@@H](COC(C)=O)O2)C=C[C@H]1Oc1ccc(OC)cc1	/	/	/	6%[14.2 µM]	7%[14.3 µM]
Cc1nn(C)cc1/C=N/NC(=O)c1ccco1	82*	5%	38*	?	23%[46.1 µM]
CCOc1ccc(/C=N/Nc2cc(N3CCOCC3)nc(C)n2)c(O)c1	-7	35%	-3	/	/
CCc1ccc(CNC(=O)c2cc(=O)[nH]c3ccc(S(=O)(=O)N4CCCCC4)cc23)cc1	/	/	/	/	1%[46.1 µM]
CCOC(=O)c1cc(C)n(CC2CCC(C(=O)Nc3cccc(C)c3)CC2)c1C (stereo not drawn)	/	/	/	/	-5%[46.1 µM]
COC(=O)c1ccc(CSc2nnc(N)s2)cc1	73	6%	21*	?	11%
CN(C(=O)c1ccc2c(Cl)c3c(nc2c1)CCC3)c1ccccc1	94*	-1%	45*	4%	-4%
c1ccc(COc2ccc(CNCc3cccs3)cc2)cc1	56*	-5%	25*	?	18%
CC(C)NC(=O)N1CCCN(c2nc3ccc(Cl)cc3s2)CC1	37	-18%	32*	-23%	-3%
CCc1ccccc1-n1c(SCC(=O)N2CCCC2)nc2[nH]ncc2c1=O	-11	3%	6	19%[46.1 µM]	3%[46.1 µM]
O=C(CSCc1ccccc1)Nc1cccc(F)c1	77*	12%	38*	22%	30%
COC(=O)c1ccc(C(=O)Nc2ccc(C(C)C)cc2N)cc1	70*	7%	32*	6%[14.2 µM]	-25%
CN(C)c1ccc(-c2csc(C(O)c3ccccc3)n2)cc1 (stereo not drawn)	/	25µM*	/	/	/
COc1ccccc1CNC(=O)Cc1ccc(C)cc1	38	10%	25*	/	/
CCOC(=O)[C@]12CCCC=C1N(CCc1ccc(OC)c(OC)c1)C(=O)[C@H](CC(=O)N1CCSCC1)C2	/	-16%	/	/	/
CC(C)OC(=O)c1cc2ccccc2[nH]1	54*	-1%	23*	9%	3%
SMILES	Shiga inhibitor	AMA1-RON2 inh	Cycloheximide cs	Marburg entry inh	Lassa entry inh
O=C(c1cc(-c2ccccc2)on1)N1CCN(c2ccccc2)CC1	-3	-3%	2	12%[46.1 µM]	8%[46.1 µM]
CC(C)C[C@@H]1Cc2[nH]c(=S)[nH]c(=O)c2[C@H](C)O1	/	93%	/	/	/
CN(Cc1ccon1)Cc1cn(C)nc1-c1cccc(Cl)c1	71	-16%	33*	-5%[46.1 µM]	13%
C=CCc1ccccc1OCC(O)CN(C(C)C)C(C)C (stereo not drawn)	-3	-2%	-4	6.3µM*	?
CN1CCN(c2nc(Nc3cccc(C(F)(F)F)c3)nc(N3CCOCC3)n2)CC1	-7	?	-3	21µM*	?
Fc1ccc(Nc2nc3ccccc3c3nncn23)c(Cl)c1	/	/	/	-15%[46.1 µM]	0%[46.1 µM]
COc1ccc(NC(=O)Nc2ccccc2F)c(C)c1	52	4%	19*	-10%[46.1 µM]	6%
Cc1onc(-c2c(F)cccc2Cl)c1C(=O)Nc1cccc(S(=O)(=O)NCc2ccco2)c1	59*	3%	38*	-12%[46.1 µM]	1%
O=C1COc2ccc3ccccc3c21	40	8%	16*	?	-9%
Cc1cc(N/N=C/c2ccc(O)cc2O)nc(-n2nc(C)cc2C)n1	5	22%	0	3.7µM*	7.3µM*
Cc1ccc(N=Cc2c(O)[nH]c3ccccc23)c([N+](=O)[O-])c1	64*	-4%	22*	?	?
